# Screening results deposited in PubChem BioAssay by National Center for Advancing Translational Sciences (NCATS).
# Sampled rows, rich in hits. Any-hit rate of the full collection: about 19%.
# HT1080 IDH1KD tx: toxicity to HT-1080 IDH1 knockdown cells (counter line). actives 2% (n = 360,000). Potency, µM (top dose mostly 46.1 µM), without a hit: top-dose activity, negative = toxicity, most hits filed as cytotoxic. HT-1080 IDH1 knockdown viability, ATP luminescence, 48 h;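 note: potency is the fitted concentration of half-maximal effect; 0% = DMSO wells and -100% = cell-free medium wells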
#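 After a 2 h attachment period, IDH1KD HT-1080 cells took pin-transferred compound for 48 h at 37 °C; ATP-based luminescence after 10 min room-temperature reagent incubation reported viability.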
# HT1080NT lethal: kills 2HG-producing HT-1080-NT fibrosarcoma cells; HT-1080-NT fibrosarcoma viability, CellTiter-Glo ATP luminescence, 48 h; Potency, µM (top dose mostly 46.1 µM), inactives show at the highest dose activity, negative = less viability, hits mostly cytotoxic; actives 1.6% (n = 360,000);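 note: NT is the 2HG producing partner of a matched IDH1 knockdown line; potency is the fitted concentration of half-maximal effect; 0% = DMSO-treated cells and -100% = media-only wells without cells; nearly all actives have a fitted effect of over 55% in size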
#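 Viability of the 2HG-overproducing fibrosarcoma line after 48 hours of compound exposure at 37 degrees C was determined by luminescence with CellTiter-Glo, and concentration-effect curves were then fitted and categorized.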
# TDP1 cell CPT: DT40-hTDP1 cell growth loss with CPT. chicken DT40 Tdp1-/-;hTDP1 cells + 20 nM CPT, ATP luminescence, 48 h. Potency, µM (highest dose often 46.2 µM), inactives show at the top dose activity change, negative = growth inhibition, actives largely listed as inhibitors. actives 12% (n = 420,000). AID 686979; note: potency is the fitted concentration of half-maximal effect; nearly all actives have a fitted effect of over 55% in size
#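 Chicken DT40 Tdp1-/- cells complemented with human TDP1, 400 cells/well, exposed to compounds plus 20 nM camptothecin for at least 48 h at 37 C; viability read as ATP content by CellTiter-Glo luminescence.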
# TDP1 cell noCPT: qHTS for Inhibitors of human tyrosyl-DNA phosphodiesterase 1 (TDP1): qHTS in cells in absence of CPT. DT40 Tdp1-/- hTDP1 cells, no CPT, ATP luminescence, 48 h. Potency, µM (top dose mostly 46.2 µM), for the others: top-dose activity change, negative = growth inhibition, most hits filed as inhibitors. actives 15% (n = 420,000). AID 686978, 2013; note: potency is the fitted concentration of half-maximal effect; nearly all actives have a fitted effect of over 55% in size
#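 DT40 Tdp1-/-;hTDP1 cells, no CPT (DMSO vehicle only), 400 cells/well; compounds pin-transferred; ≥48 hr, 37 °C; CellTiter-Glo 30 min RT dark, luminescence read.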
# IL1B secr inh: blocks inflammasome-driven IL-1 beta release | THP-1 LPS/ATP IL-1B secretion, AlphaLISA, 16 h; stronger effect = lower value | activity change, % at 57.5 µM | actives 4.7% (n = 360,000); in the data active = activity change below about -50%; inconclusive = mostly about -30% to -49%
#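 Secreted IL-1B measured by AlphaLISA bead assay after 16 h compound exposure of THP-1 cells; compounds (final up to 57.5 uM) added 1 h before LPS (250 ng/mL) and ATP (1.25 mM) stimulation; lower signal means less secretion.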
# Active calls of the source: *; i = inactive; ? = inconclusive; . = no result shown; [ ] = another dose, or the depositor's remark. Unless noted, calls come from the whole dose curve; as a rule, active = well fitted curve in the direction sought with a large enough effect; inconclusive = small, poorly fitted or top-dose-only effect, or another doubt; inactive = no such curve, though single readings can be large; an effect the other way counts as inactive or inconclusive. Unless noted, % is set by controls: 0 for no effect and ±100 for the full control effect.
SMILES,HT1080 IDH1KD tx,HT1080NT lethal,TDP1 cell CPT,TDP1 cell noCPT,IL1B secr inh
CCN(CC)/C(Sc1ccccc1)=C(\C(Cl)=C(Cl)Cl)[N+](=O)[O-],15%,27%,?,?,-89*
COc1ccc(/C=C(/C#N)c2nc(-c3ccc(Br)cc3)cs2)cc1,.,.,?,23µM*,.
CCOc1ccc(NC(=O)CSc2nc3ccccc3nc2N2CCCC2)cc1,-1%,5%,?,16µM*,-12
Cc1c(CC=C(Cl)Cl)c(=O)[nH]c2c(C)cccc12,14%,-3%,-8%,-1%,0
Cc1cccc2cc(CN(Cc3nnnn3C3CCCCC3)C3CCCC3)c3nnnn3c12,9%,16%,21µM*,?,?
CCS(=O)(=O)c1ncc(Cl)c(C(=O)NCc2ccccc2)n1,.,.,?,2.3µM*,.
COc1ccccc1OCCNC(=O)CSC(=S)N1CCCC1,4%,4%,0%,0%,12
CCCCOC(=O)/C=C\C(=O)NC(N)=O,?,?,?,?,-105*
O=C(/C=C/c1cccc([N+](=O)[O-])c1)Nc1cccc(NC(=O)c2cccs2)c1,-6%,-19%,5.8µM*,18µM*,-60*
COc1cc(/C=N/NC(=O)c2sc(N)c(C#N)c2C)cc(Br)c1O,9%,19%,-29%,?,-77*
CC1CN(C(=O)CCNC(=O)c2ccc(Cl)cc2)CC(C)O1 (centres undefined),13%,-1%,8%,21%,14
COc1ccc(CCNC(=O)c2cccc(C(=O)NCCc3ccc(OC)cc3)n2)cc1,1%,1%,?,?,-6
O=C1CSC(=S)N1N=Cc1c(O)ccc2ccccc12,?,-14%,21µM*,13µM*,32
CCN(CC)c1ccc(S(=O)(=O)N2CCCCC2)cc1NC(=O)C1CSC2(C)CCC(=O)N12 (centres undefined),-6%,-7%,?,9.2µM*,-50*
O=[N+]([O-])c1ccc(NN=Cc2cccc3ccccc23)nc1,24%,2%,?,?,-25
CCOC(=O)c1ccc(Nc2ncnc3ccccc23)cc1,-21%,-12%,?,-28%,-5
CCN1C(=S)N[C@@H](CCc2ccccc2)C(C(=O)OC)=C1C,6%,16%,?,?,26
C/C=C/c1ccc(OCC(=O)N2CCc3cc(OC)c(OC)cc3C2)c(OC)c1,0%,-8%,?,23µM*,?
COC(=O)CCCn1nc(NC(=O)COc2ccc(F)cc2)cc1C,1%,10%,9%,-4%,9
COc1ccc(N2C(=O)CSC2c2cccc(F)c2)cc1 (centres undefined),5%,-7%,-3%,-21%,14
Brc1ccc2nc(-c3ccco3)c(CC3CCCCC3)n2c1,?,-25%,?,?,-5
COc1cc2c(cc1OC)-c1cc3cc(OC)c(OC)cc3c(=O)n1CC2,.,.,-22%[9.04 µM],?,.
COc1cccc(C(O)c2nc(-c3ccc(F)cc3OC)cs2)c1 (centres undefined),19%,?,-18%,?,-22
Cc1ccc(C[n+]2cc(-c3ccc(Cl)cc3)n3c2CCC3)cc1,-19%,-23%,5.2µM*,2.3µM*,-92*
COc1ccc(N2CC(NC(=O)NCCC(C)C)CC2=O)cc1 (centres undefined),-4%,-1%,?,-21%,-65*
O=[N+]([O-])c1ccc(Cl)c(CN2CCCCCC2)c1,1%,0%,-25%,-19%,-12
CCN(c1ccccc1)S(=O)(=O)c1cccc(C(=O)NCC(c2ccc(F)cc2)N2CCOCC2)c1 (centres undefined),-7%,-10%,23µM*,10µM*,-25
Fc1ccc(/C=C/c2nnc(-c3cccs3)o2)cc1,14%,18%,7%,-23%,?
CCCc1nc2c(C)cc(Br)cn2c1Cc1cccc(F)c1,?,?,?,?,1
Cc1cc(C)n(-c2nc(N(C)C)nc(N(C)C)n2)n1,6.3µM*,7.1µM*,?,15µM*,4
